# Measurements published in PubChem BioAssay (NCATS).
# Records with an inconclusive call do not appear. Where a call stands in place of a potency, no number is given. Activity calls are given as the source filed them. Unless noted, calls follow the shape of the dose curve; as a rule, active = well fitted curve in the direction sought with a large enough effect; inconclusive = small, poorly fitted or top-dose-only effect, or another doubt; inactive = no such curve, though single readings can be large; an effect the other way counts as inactive or inconclusive.
# Tests used:
# [1] = NCATS anti-infectives library activity on HEK293 viability as a counter-qHTS vs the C. elegans viability qHTS (AID 1745854); details: HEK293 viability counter-screen; series mostly up to 41.8 µM;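 also: HEK293 cells exposed to compounds for 24 hr before the viability read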
# Summary of the method: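 HEK293 cells (1,500/well) exposed 24 hr at 37C to 1:5 titrations, up to 41.7 uM final; counter-screen to a C. elegans viability qHTS. Viability by CellTiter-Glo luminescence after 10 min at room temperature; digitonin as control.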
# [2] = system: Zika virus NS2B-NS3 protease (unlinked complex); assay: Confirmatory screen GU AMC qHTS for Zika virus inhibitors (AID 1347153); details: Recombinant NS2B-NS3 protease, AMC substrate fluorescence; series mostly up to 111 µM;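 also: enzyme at 25 nM with substrate at 10 µM below its Km of 18.3 µM; potency is read from the fitted curve at half-maximal effect; nearly all actives have a fitted effect of over 70% in size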
# Summary of the method: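 Fluorescence change (ex 340/em 450 nm) over 15 min, ~20% substrate conversion, normalized to no-inhibitor and no-enzyme controls, then Hill-fitted. Unlinked protease at 25 nM; AMC peptide 10 µM.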
# [3] = Confirmatory screen GU Rhodamine qHTS for Zika virus inhibitors qHTS (AID 1347157); details: purified enzyme assay, Rhodamine110 substrate fluorescence, 15 min; series mostly up to 114 µM; also: potency is read from the fitted curve at half-maximal effect; nearly all actives have a fitted effect of over 70% in size
# Summary of the method: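 Percent inhibition came from the 15-min rise in Rhodamine110 fluorescence (1.5 microM substrate, ~15% conversion), normalized to no-inhibitor and no-enzyme wells and Hill-fitted. Unlinked protease, 25 nM, pH 8.0 Tris buffer; compounds up to 114 microM, 15-min preincubation.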
# [4] = system: Zika virus NS2B-NS3 protease (linked); assay: 384 well plate NINDS AMC confirmatory qHTS for Zika virus inhibitors (AID 1347163); details: Recombinant NS2B-NS3 protease, Ac-VKTGKR-AMC fluorescence; series mostly up to 1 mM; also: nearly all actives have a fitted effect of over 50% in size; also: potency is read from the fitted curve at half-maximal effect;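 as to activity change, negative = inhibition: linked protease at 5 30 or 60 nM final depending on run; fluorescence of AMC released from Ac-VKTGKR-AMC peptide cleaved by the protease; top concentration of the series differs between compounds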
# Summary of the method: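 Linked NS2B-NS3 protease (final 5 nM, 30 nM or 60 nM) was preincubated with compounds (final up to 1 mM) for ~15 minutes. Ac-VKTGKR-AMC substrate (final 30 microM) then reacted for 25 minutes at room temperature in the dark. Fluorescence (ex 355/em 460 nm) was normalized to no-enzyme and no-inhibitor controls.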
# [5] = Vero cells viability qHTS for Zika virus inhibitors (AID 1347167); details: cytotoxicity counter-screen (Zika); series mostly up to 45.9 µM; also: potency is read from the fitted curve at half-maximal effect
# Summary of the method: (§1)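 Compounds were tested in concentration series on cells grown in DMEM containing 4% FBS. After 24 to 48 hours, cellular ATP was measured by luminescence with CellTiter Glo.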
# [6] = HepG2 cells viability qHTS for Zika virus inhibitors (AID 1347168); details: Zika counter-screen; series mostly up to 45.9 µM
# Summary of the method: as §1
# [7] = system: NIH3T3; assay: qHTS assay to identify novel small-molecules to repurpose for Merkel cell carcinoma treatment (AID 1296009); details: MCC and control cell lines, CellTiter-Glo viability, 72 h; series mostly up to 9.27 µM; also: nearly all actives have a fitted effect of over 60% in size; also: potency is read from the fitted curve at half-maximal effect
# Summary of the method: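 72 hr, 37 degree celsius; NPC 8-pt / MIPE 11-pt dose response; compound pinned in DMSO; CellTiter-Glo, 10 min RT, luminescence; normalized to no-cell and DMSO controls.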
# [8] = target: Furin (Homo sapiens) (UniProt P09958); assay: Furin counterscreen qHTS for Zika virus inhibitors (AID 1347149); details: furin enzymatic counterscreen, fluorogenic substrate; series mostly up to 114 µM; also: nearly all actives have a fitted effect of over 70% in size; also: potency is read from the fitted curve at half-maximal effect;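 as to activity change, negative = inhibition: purified recombinant full-length human furin enzyme at 5 nM; fluorescence gain from furin cutting a BOC-RVRR-AMC peptide substrate over 15 min; top concentration of the series differs between compounds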
# Furin (Homo sapiens), sequence (P09958 whole entry, looked up): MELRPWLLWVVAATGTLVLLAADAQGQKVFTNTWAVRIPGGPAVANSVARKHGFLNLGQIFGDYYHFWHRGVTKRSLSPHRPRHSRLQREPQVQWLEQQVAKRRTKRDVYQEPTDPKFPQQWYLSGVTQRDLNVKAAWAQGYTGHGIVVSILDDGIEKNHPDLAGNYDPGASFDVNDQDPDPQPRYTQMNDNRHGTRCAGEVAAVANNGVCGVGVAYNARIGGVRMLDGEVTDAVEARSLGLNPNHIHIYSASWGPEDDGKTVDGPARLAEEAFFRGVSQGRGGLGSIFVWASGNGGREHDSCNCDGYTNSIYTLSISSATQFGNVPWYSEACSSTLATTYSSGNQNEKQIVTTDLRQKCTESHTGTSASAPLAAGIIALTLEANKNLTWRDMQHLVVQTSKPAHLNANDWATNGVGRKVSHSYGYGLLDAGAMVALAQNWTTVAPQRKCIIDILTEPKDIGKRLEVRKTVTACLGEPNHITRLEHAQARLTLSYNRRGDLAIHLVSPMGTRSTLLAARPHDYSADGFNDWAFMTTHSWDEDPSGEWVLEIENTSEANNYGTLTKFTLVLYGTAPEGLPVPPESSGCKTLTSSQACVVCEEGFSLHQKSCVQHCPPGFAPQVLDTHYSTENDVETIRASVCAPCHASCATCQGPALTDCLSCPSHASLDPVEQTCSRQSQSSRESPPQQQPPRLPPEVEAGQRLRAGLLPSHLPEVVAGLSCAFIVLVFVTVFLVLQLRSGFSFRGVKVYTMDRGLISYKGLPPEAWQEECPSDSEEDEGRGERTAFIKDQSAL
# Summary of the method: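 Fluorogenic cleavage of BOC-RVRR-AMC (2 microM final, Km ~15 µM) was monitored (ex 340, em 450 nm) at 37C after 15 min RT preincubation of 5 nM furin with compounds in HEPES pH 7.0 buffer with CaCl2 and Triton X-100. Percent inhibition was fitted to a 4-parameter Hill curve.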
# [9] = Tertiary RLuc qRT-PCR qHTS assay for Zika virus inhibitors (AID 1347169); details: infected Vero cells, reporter luminescence, 48-72 h; series mostly up to 1.74 µM; also: nearly all actives have a fitted effect of over 55% in size; also: potency is read from the fitted curve at half-maximal effect; as to activity change, negative = inhibition: top concentration of the series differs between compounds
# Summary of the method: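 Inhibition of ZIKV-RLuc replication in Vero cells, read as Renilla luminescence 1-1.5 hrs after live-cell substrate addition, following 48-72 hrs infection at MOI 1-2 in presence of compound.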
# [10] = NS1 protein of Zika virus - qHTS assay to identify small molecule inhibitors in human HEK 293 cells (AID 1347053); details: HEK293 ZIKV MR766 infection, NS1 TR-FRET, 24 h; series mostly up to 46.1 µM; also: nearly all actives have a fitted effect of over 55% in size
# Summary of the method: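 Following 20 h seeding, HEK 293 cells took compound, then 1 h later ZIKV MR766 (MOI = 0.5). Incubation ran 24 h at 37 C before TR-FRET detection of NS1; a drop in signal indicates inhibition.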
# [11] = qHTS of pediatric cancer cell lines to identify multiple opportunities for drug repurposing: Primary screen for Saos-2 cells (AID 1347097); details: Saos-2 viability, CellTiter-Glo ATP luminescence, 48 h; also: potency is read from the fitted curve at half-maximal effect; nearly all actives have a fitted effect of over 40% in size
# Summary of the method: (§2)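 Cells seeded at 500-1,000 cells/well in growth media, rested 5 hours at 37 degrees C, 5% CO2, then dosed; MIPE compounds at 11-point (from 0.78 nM) and NPC at 8-point (from 0.59 nM) final concentrations. Viability by CellTiter-Glo luminescence after 48 hours.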
# [12] = qHTS of pediatric cancer cell lines to identify multiple opportunities for drug repurposing: Primary screen for NB1643 cells (AID 1347099); details: NB1643 neuroblastoma viability, CellTiter-Glo luminescence, 48 h; series mostly up to 46 µM; also: nearly all actives have a fitted effect of over 50% in size; also: potency is read from the fitted curve at half-maximal effect
# Summary of the method: as §2
# [13] = qHTS of pediatric cancer cell lines to identify multiple opportunities for drug repurposing: Primary screen for OHS-50 cells (AID 1347103); details: OHS-50 osteosarcoma viability, CellTiter-Glo luminescence, 48 h; also: potency is read from the fitted curve at half-maximal effect; nearly all actives have a fitted effect of over 40% in size
# Summary of the method: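 Cells (500-1,000/well) rested 5 h, then received compounds for 48 h; metabolically active cells were measured by CellTiter-Glo luminescence. Final concentrations spanned up to 46 µM (MIPE, 11-point) or 0.59 nM-46 µM (NPC, 8-point) in primary screens, 11-point in follow-ups.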
# [14] = system: Zika virus NS2B-NS3 protease; assay: Primary screen GU AMC qHTS for Zika virus inhibitors (AID 1347154); details: Zika NS2B-NS3 unlinked protease, AMC fluorogenic substrate; series mostly up to 54.1 µM; also: nearly all actives have a fitted effect of over 70% in size
# Summary of the method: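 Fluorogenic AMC-substrate cleavage by noncovalent NS2B-NS3 protease complex (25 nM, pH 8.0 Tris buffer with Tween 20) followed for 15 minutes at room temperature (~20% conversion). Percent inhibition from ex340/em450 signal change, fitted by 4-parameter Hill equation.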
# [15] = qHTS to identify inhibitors of the type 1 interferon - major histocompatibility complex class I in skeletal muscle: primary screen against the NCATS Pharmaceutical Collection (AID 1347407); details: human skeletal muscle cells, IFN-b-induced MHC-I HiBiT luminescence, 24 h; series mostly up to 45.9 µM;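 also: luminescence of HiBiT knocked into endogenous HLA-B as interferon-induced MHC class I level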
# Summary of the method: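 A qHTS format is used: 8-point, 1:5 compound series with 46 uM top final concentration, applied alongside 4 ng/ml IFN-beta to HLA-B*08:01-HiBiT knock-in myoblasts. Luminescence is measured after 24 h treatment.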
# [16] = target: Protein phosphatase 1D (Homo sapiens) (UniProt O15297); assay: RapidFire Mass Spectrometry qHTS Assay for Modulators of WT P53-Induced Phosphatase 1 (WIP1) (AID 1347424); details: WIP1 dephosphorylation of phosphopeptide, RapidFire MS; series mostly up to 63 µM;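 also: amount of dephosphorylated VEPPL-S-QETFS peptide product formed by WIP1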
# Protein phosphatase 1D (Homo sapiens), sequence (O15297 whole entry, looked up): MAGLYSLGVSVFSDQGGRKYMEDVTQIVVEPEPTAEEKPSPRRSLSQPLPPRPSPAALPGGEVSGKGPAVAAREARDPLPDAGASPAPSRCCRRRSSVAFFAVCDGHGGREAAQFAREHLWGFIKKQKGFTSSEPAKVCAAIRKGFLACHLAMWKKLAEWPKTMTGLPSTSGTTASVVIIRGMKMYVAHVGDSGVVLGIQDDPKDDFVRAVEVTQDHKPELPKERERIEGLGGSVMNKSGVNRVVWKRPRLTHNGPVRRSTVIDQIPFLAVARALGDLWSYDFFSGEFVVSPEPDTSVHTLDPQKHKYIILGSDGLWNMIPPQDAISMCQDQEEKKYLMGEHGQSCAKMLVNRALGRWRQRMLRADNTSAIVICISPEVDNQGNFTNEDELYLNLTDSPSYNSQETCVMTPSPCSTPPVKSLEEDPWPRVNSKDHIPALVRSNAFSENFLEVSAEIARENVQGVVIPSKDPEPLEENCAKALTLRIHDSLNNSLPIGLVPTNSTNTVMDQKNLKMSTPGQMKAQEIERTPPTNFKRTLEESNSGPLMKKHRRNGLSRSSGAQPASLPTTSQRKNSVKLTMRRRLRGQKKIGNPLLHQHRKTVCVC
# Summary of the method: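 10 nM WIP1 + cpd, 1 h RT; + 2 uM VEPPL-pS-QETFS, 5 min RT; stop 0.5% formic acid; labelled product standard 1 uM; RapidFire MS. Buffer 50 mM Tris pH 7.5, 30 mM MgCl2, 1 mM TCEP.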
# [17] = Primary qHTS for inhibitors of La Crosse Virus (LACV) - induced cell death in SH-SY5Y cells (AID 1508616); details: SH-SY5Y LACV cytopathicity rescue, ATP luminescence, 6 d; series mostly up to 9.63 µM;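 also: top concentration of the series differs between compounds; higher means more rescue of cells from virus-induced death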
# Summary of the method: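 SH-SY5Y cells (6000/well) plated 24 h, then given compounds by pin transfer and LACV at 0.01 MOI for 6 days at 37C. Viability measured by ATPLite luminescence, normalized to infected DMSO and uninfected DMSO.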
# [18] = Primary qHTS for small molecule stabilizers of the endoplasmic reticulum resident proteome: Secreted ER Calcium Modulated Protein (SERCaMP) assay (AID 1508630); details: SH-SY5Y GLuc-SERCaMP (Gaussia luciferase released on ER calcium loss) secretion, thapsigargin, luminescence; series mostly up to 38.4 µM
# Summary of the method: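 GLuc-SERCaMP-expressing SH-SY5Y cells, pretreated 16 h with compound, are challenged with thapsigargin to empty ER calcium stores; after 4 h, coelenterazine is added directly to the medium and luminescence is imaged.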
# [19] = qHTS profiling for inhibitors of Plasmodium falciparum proliferation (AID 504749); also: potency is read from the fitted curve at half-maximal effect; as to all read-outs here: nearly all actives have a fitted effect of over 60% in size; details: P. falciparum in erythrocytes, SYBR Green DNA, 72 h; for activity, negative = inhibition: at 28.7 µM (top of the series)
# Summary of the method: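 Infected RBCs, 0.3% parasitemia/2.5% Hct final; cpd 72 h, 37 C, 5% CO2; lysis buffer with saponin/triton/SYBR Green I, o/n RT dark; FI 485/535; norm. to artemisinin (0.29 uM) and DMSO.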
# [20] = qHTS Assay for Lipid Storage Modulators (AID 1519; calls by dose curve); details: Drosophila S3 cells, BODIPY lipid droplet/cell ratio, laser cytometry, cells loaded with oleic acid
# Summary of the method: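 Cells seeded at 5,000 per well were treated with compounds over a concentration series and loaded with oleic acid (400 uM, as added). Lipid droplet fluorescence (488 nm excitation, 500-530 nm channel) was read by laser-scanning cytometry and normalized to 20 uM Triacsin C.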
smiles,measurement,setting,value
CCOC(=O)c1cccc(CNc2ccc(N(C)C(=O)Nc3ccccc3)cc2)c1,outcome,[1],inactive
CN(Cc1ccc(C(=O)O)cc1)c1ccc(OCc2c(-c3c(Cl)cccc3Cl)noc2C2CC2)nc1C(F)(F)F,Potency,[2],13.9 µM (active)
same,Potency,[3],2.21 µM (active)
same,Potency,[4],3.98 µM (active)
same,Potency,[5],inactive
same,Potency,[6],inactive
O=C(c1ccc(F)c(F)c1Nc1ccc(I)cc1F)N1CC(O)([C@@H]2CCCCN2)C1,Potency,[7],9.2 µM (active)
CC1CCN(C(c2ccc(F)cc2)c2ccc(C(C)C(=O)O)cc2-c2ccc(C(F)(F)F)cc2)CC1 (centres undefined),Potency,[8],inactive
same,Potency,[2],15.6 µM (active)
same,Potency,[3],3.93 µM (active)
same,Potency,[4],0.891 µM (active)
same,Potency,[5],18.6 µM (active)
same,Potency,[6],inactive
same,Potency,[9],6.58 µM (active)
CCN(CC)c1ccc(C(=C2C=CC(=[N+](CC)CC)C=C2)c2cc(S(=O)(=O)O)ccc2S(=O)(=O)[O-])cc1,outcome,[10],inactive
same,Potency,[11],21.1 µM (active)
same,Potency,[12],21.1 µM (active)
same,Potency,[13],17.4 µM (active)
same,Potency,[14],inactive
same,outcome,[15],inactive
same,outcome,[16],inactive
same,outcome,[17],inactive
CC(=O)N1c2ccc(-c3ccc(C(=O)O)cc3)cc2C(Nc2ccc(Cl)cc2)CC1C (centres undefined),Potency,[8],inactive
same,Potency,[6],inactive
same,Potency,[9],0.093 µM (active)
O=C(NCc1ccc(Oc2ccccc2)cc1)c1nc(-c2cc(Br)c(O)c(Br)c2)no1,Potency,[4],2.51 µM (active)
same,Potency,[6],inactive
O=C(NC(NC(=S)Nc1ccc(F)c([N+](=O)[O-])c1)C(Cl)(Cl)Cl)C(c1ccccc1)c1ccccc1 (centres undefined),Potency,[14],inactive
same,Potency,[18],inactive
CN(CC(=O)N(Cc1ccc(C2CCCCC2)cc1)c1ccc(C(=O)O)cc1)S(=O)(=O)c1c(F)c(F)c(F)c(F)c1F,Potency,[2],22.1 µM (active)
same,Potency,[3],3.5 µM (active)
same,Potency,[4],50.1 µM (active)
same,Potency,[9],7.39 µM (active)
CS(=O)(=O)c1ccc(-c2cn3ccccc3n2)cc1,outcome,[10],inactive
same,Potency,[11],16.8 µM (active)
same,Potency,[12],inactive
same,Potency,[13],17.4 µM (active)
same,Potency,[8],5.39 µM (active)
same,Potency,[2],24.1 µM (active)
same,Potency,[5],inactive
same,Potency,[9],inactive
same,outcome,[15],inactive
same,outcome,[16],inactive
same,outcome,[17],inactive
same,Potency,[18],inactive
C=C1[C@@H](C2=CC(=O)OC2)CC[C@@]2(O)[C@@H]1CC1[C@H]2CC[C@@H]2C[C@@H](O[C@H]3O[C@@H](C)[C@@H](O[C@@H]4O[C@H](CO[C@@H]5O[C@H](CO)[C@@H](O)[C@H](O)[C@H]5O)[C@@H](O)[C@H](O)[C@H]4O)[C@H](OC)[C@H]3O)CC[C@]12C (some centres undefined),Potency,[7],inactive
Nc1nc(NCC2CCC(CNS(=O)(=O)c3cccc4ccccc34)CC2)nc2ccccc12 (centres undefined),Potency,[14],inactive
same,Potency,[18],inactive
Oc1ccc(Nc2nc(-c3ccc(Cl)cc3)cs2)cc1,Potency,[14],inactive
Cc1ccn(-c2cc(Cl)ccc2[C@@H](Oc2cc(-c3ccc(C[C@H](N)C(=O)O)cc3)nc(N)n2)C(F)(F)F)n1,Potency,[3],22.1 µM (active)
same,Potency,[9],20.8 µM (active)
Nc1ccc(N)c([N+](=O)[O-])c1,outcome,[17],inactive
O=C(CC1NCCC[C@H]1O)Cn1cnc2cc(Br)c(Cl)cc2c1=O (some centres undefined),Potency,[19]; parasite line A,2 µM (active)
same,Potency,[19]; parasite line B,3.55 µM (active)
CN(C)CC(=O)Nc1ccc2[nH]c(=O)c3ccccc3c2c1,outcome,[1],inactive
CC[C@H](C)[C@H]1O[C@]2(CC[C@@H]1C)C[C@@H]1C[C@@H](C/C=C(\C)[C@@H](O[C@H]3C[C@H](OC)[C@@H](O[C@H]4C[C@H](OC)[C@@H](O)[C@H](C)O4)[C@H](C)O3)[C@@H](C)/C=C/C=C3\CO[C@@H]4[C@H](O)C(C)=C[C@@H](C(=O)O1)[C@]34O)O2,Potency,[8],inactive
same,Potency,[4],inactive
same,Potency,[5],inactive
same,Potency,[6],inactive
CCCCC(=O)N(Cc1ccc(-c2ccccc2-c2nn[nH]n2)cc1)C(C(=O)O)C(C)C (centres undefined),"activity change, negative = inhibition",[20]; at 57.5 µM (top of the series),-6.27% (inactive)
same,max response,[20]; measured here: cell count channel max response,7.79%
same,max response,[20]; measured here: lipid channel max response,4.86%
same,"activity, negative = inhibition",[19]; parasite line A,9.14% (inactive)
same,"activity, negative = inhibition",[19]; parasite line B,6.89% (inactive)
